16 molecules from paper PMC12136788 can be followed below.

First the molecules themselves.
B1: chr19:7961171:7961272:-|3pUTR|ENSG00000066044|msi1|FALSE|unique (ssRNA)
RNA: GGGAGUUCUACAGUCCGACGAUCGGCGGGAUUCCCGCUUCUGAAACUCCCCCUGGAGUCUCACUCCCACACAUGCCCAUAGCUAGCAUUCAACAGAGAACUCUGUCUUAAGCUUCAACUGUGAAAAUGAUGACGGGCUUGUAGCAACAGAGGAUUGAGCAUCA
B2: chr8:52110837:52113338:-|three_prime_utr|ENSG00000147488|control|control|control (ssRNA)
RNA: GGGAGUUCUACAGUCCGACGAUCCCCCGGAAUGCAAAGCUCUACUGGAAAGUAUCAAACAGGCAGUGAAGGGUAUCCAUGUGUAGGAUCACAGCGCUGCCGGGCAACAGAAGUUACCAACAGCAGUAAACUCCAGAUGGAUCUCAACAGAGGAUUGAGCAUCA
B3: ENSG00000107863:be:win_4051|CDS|ENSG00000107863|bound_else_gene|NA|bound_elsewhere_windowed (ssRNA)
RNA: GGGAGUUCUACAGUCCGACGAUCGUGCAGGAGGAAAGCACAGUAGACUCCCAGCCAGUGCCAAACAUAGAUCAUUUACUCACCAACAUUGGAAGGACAGGAGUCUCCCCAGGAGAUGUAUCAGAUUCAGCUACUAGUGACUCACAACAGAGGAUUGAGCAUCA
B4: ENSG00000107863:be:win_5501|CDS|ENSG00000107863|bound_else_gene|NA|bound_elsewhere_windowed (ssRNA)
RNA: GGGAGUUCUACAGUCCGACGAUCCUGUAAACCGGUUAAAACCAAAAUGCUCAGCCCAGGACCUUUCCAUCUCAGACUGGCUGGCCAGGGAACGCCUACGCACCAGUACCUCUGACCUUAGCAGAGGAGAAAUCGGAGAUCCCCCAACAGAGGAUUGAGCAUCA
B5: chr7:123541454:123541562:-|3pUTR|ENSG00000128609|unk|FALSE|unique (ssRNA)
RNA: GGGAGUUCUACAGUCCGACGAUCUCCAUAGUGUCAUUUUAUUUUAGUCAUUAUUGAAUUAUACCAUUUACUCUGUUUUCUUAUAGUCUUAAUUUUAUUAUAUUUUGUUGUUACUGUAUUAUAUUUGAAAACCUUCAAAUUAGACAACAGAGGAUUGAGCAUCA
B6: chr1:93361585:93361687:+|3pUTR|ENSG00000117505|unk|FALSE|unique (ssRNA)
RNA: GGGAGUUCUACAGUCCGACGAUCUUUAACUUGUAGUUAUAGUUUACUUAUUGUUUUUAGAAUUACUUUUACAUUUUCCCAACUAGAUGGCCUAGAGUCCAACAUUACCUUUUGAGAUGACAUUAUUGUCUCCAUAAUUGAGUGCAACAGAGGAUUGAGCAUCA
B7: chr5:113594843:113594944:+|3pUTR|ENSG00000047188|msi1|total|mutant (ssRNA)
RNA: GGGAGUUCUACAGUCCGACGAUCCAACAUAAAAUCUUGAGAACCUUCUACUUUCUCUGGGAAAGCAUUAUACCGUGGUGCAUCCGUUCCGAAAGUCAGCUAUGAUUUUGCCUACCGUUCCCGUUAUCCGCUUUGGGGUUUUCUCAACAGAGGAUUGAGCAUCA
B8: chr10:16593140:16593241:-|3pUTR|ENSG00000148484|unk|FALSE|unique (ssRNA)
RNA: GGGAGUUCUACAGUCCGACGAUCUUAUUUUUCUUUUCACUCUCUUUCUAAUGCUUCCCACCUUACCUUUUAGAUUCUUUUGCUAGGUGGGAGAUUGUUAUAAGGUCUUUAAACCAUUUCCAUUUGUUUCUUUAACAUUACCAACAACAGAGGAUUGAGCAUCA
B9: ENSG00000165219:stop:overlap|stop_codon|ENSG00000165219|stop_codon|NA|stop_codon (ssRNA)
RNA: GGGAGUUCUACAGUCCGACGAUCUACCUAUAGGUAAAGAGAAUUUCUCGUAUUGGAGCUUUCUCUUAAAUCUAAUAUUUCAUUAGCCUUUGUUAUUGCUGAGUGUUUUGGAACAUAUGUUUAAGUACUUGGGAAAGUCUUUCUCAACAGAGGAUUGAGCAUCA
B10: chr2:216672374:216672548:-|3pUTR|ENSG00000115461|msi1|FALSE|unique (ssRNA)
RNA: GGGAGUUCUACAGUCCGACGAUCUUUUUCUUUUUUUUUUUGAAGACAGCAAUAACCACAGUACAUAUUACUGUAGUUCUCUAUAGUUUUACAUACAUUCAUACCAUAACUCUGUUCUCUCCUCUUUUUUGUUUUCAACUUUAACAACAGAGGAUUGAGCAUCA
B11: chr1:93361585:93361687:+|3pUTR|ENSG00000117505|unk|total|mutant (ssRNA)
RNA: B6 RNA with U33C, A34C, U39C, A40C, U57C, A58C, U83C, A84C, U92C, A93C
B12: chr10:117282838:117282939:-|3pUTR|ENSG00000165650|unk|FALSE|bound_elsewhere (ssRNA)
RNA: GGGAGUUCUACAGUCCGACGAUCCCCCUUGUGUUAUUUUUCUUCCUCUUGGUUUUUGAAUUAGUGUUAAAUAGAAUACUGUCUAGAUUCUUAAAAUAUUUUCAUUUCCAUCAUGGUUAUAACAAAUUUGCUGCAUGCCCAAACCAACAGAGGAUUGAGCAUCA
B13: chr3:15254852:15254953:-|3pUTR|ENSG00000131370|msi1|FALSE|unique (ssRNA)
RNA: GGGAGUUCUACAGUCCGACGAUCAAACUGUUAAUUCUGUCACAGCCUGUAUAUUUUAGUCAUUUGUAAAUCUCUUCAUACAAUAGUGACUUCUUUUUUGACUGAUACAGUAUCUUAAUUACAAGGUUAUUUUGUACUUGUCUUCAACAGAGGAUUGAGCAUCA
B14: chr5:113594843:113594944:+|3pUTR|ENSG00000047188|msi1|FALSE|bound_elsewhere (ssRNA)
RNA: GGGAGUUCUACAGUCCGACGAUCCAACAUAAAAUCUUGAGAACCUUCUACUUUCUCUGGGAAAGCAUUAUAUAGUGGUGCAUUAGUUUAGAAAGUCAGCUAUGAUUUUGCCUAUAGUUCUAGUUAUUAGCUUUGGGGUUUUCUCAACAGAGGAUUGAGCAUCA
B15: chr2:216672374:216672548:-|3pUTR|ENSG00000115461|msi1|total|mutant (ssRNA)
RNA: B10 RNA with U73C, A74C, U83C, A84C
B16: chr10:30313878:30313980:-|CDS|ENSG00000107951|unk|FALSE|unique (ssRNA)
RNA: GGGAGUUCUACAGUCCGACGAUCUGUUUUUAUAUUUAAGCCCUUCAUGUACUUACUCAUUUUUUCUUCUGUGUAAUAAUCUAUAGGGAAGGGAGCAAAACAAACCUGAUUCUUCUCCUCUGUACAUUCAGAAUCCAUUUGAAACAACAGAGGAUUGAGCAUCA

Changes are numbered by the printed parent chain. Whole data set: some 5,800 sequences, median “enrichment r” near 0.54, cut for the highest 2% near 16. The list comes from a sample in which the highest values are over-represented; it also holds similar and randomly drawn sequences.

The target in this assay is MSI1 full-length (mouse, UniProt Q61474 1-362). The experiment in a line: nsRBNS (natural sequence RNA bind-n-seq); RBNS binding buffer (assumed for nsRBNS): 25 mM Tris pH 7.5, 150 mM KCl, 3 mM MgCl2, 0.01% Triton X-100, 500 ug/ml BSA, 20 U/ml SUPERase-In, 4 C; UNK is unkempt and MSI1 is Musashi-1; names of the RNAs are library labels; protein concentration not given here; high values mean tight binding.
MSI1 full-length, sequence (Q61474 whole entry): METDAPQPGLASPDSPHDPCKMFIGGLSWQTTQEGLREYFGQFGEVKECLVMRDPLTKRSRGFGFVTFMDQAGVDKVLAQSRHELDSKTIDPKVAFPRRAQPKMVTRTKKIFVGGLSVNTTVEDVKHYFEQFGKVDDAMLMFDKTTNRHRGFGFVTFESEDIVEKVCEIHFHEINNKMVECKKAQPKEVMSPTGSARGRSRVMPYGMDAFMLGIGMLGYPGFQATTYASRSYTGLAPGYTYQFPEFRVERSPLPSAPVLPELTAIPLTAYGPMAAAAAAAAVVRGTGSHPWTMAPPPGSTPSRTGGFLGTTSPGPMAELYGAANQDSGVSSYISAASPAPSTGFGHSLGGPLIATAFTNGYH
On to B1, for which the binding signal was determined as 0.313 enrichment R.

As for B2, the binding signal stood at 0.319 enrichment R.

As to B3, the binding signal was determined as 1.93 enrichment R.

As to B4, the binding signal turned out to be 0.497 enrichment R.

The molecule B5 came in with a binding signal of 42.9 enrichment R.

As for B6, the binding signal was determined as 56.8 enrichment R.

Molecule B7 gave a binding signal of 0.394 enrichment R.

In turn, B8 showed a binding signal of 10.5 enrichment R.

As for B9, the binding signal was determined as 1.03 enrichment R.

The molecule B10 returned a binding signal of 21.2 enrichment R.

With B11, the binding signal is 1.55 enrichment R.

B12 returned a binding signal of 3.9 enrichment R.

In the case of B13, the binding signal was 0.848 enrichment R.

As for B14, the binding signal was 31.3 enrichment R.

In turn, B15 had a binding signal of 7.36 enrichment R.

Molecule B16 displayed a binding signal of 1.04 enrichment R.
